# Data from ChEMBL document CHEMBL3988442, “University of Dundee, Small-Polar-MMV Screening Library” (2021).
# For some assays here: Entries with a potency or affinity are not part of this list.
# Legend:
# Parameters in all cases: scale not given: direction of the effect not stated beside the values
# [1] = target: Protein translocase subunit SecA (Escherichia coli (strain K12)) (UniProt P10408); assay: Assay to Identify E. coli SecA ATPase Inhibitors; type: functional; settings: 30 µM
# [2] = target: T1, Ubiquitin-activating enzyme e1, putative (Leishmania donovani (strain BPK282A1)) (UniProt E9BSI1); assay: Leishmania donovani Ubiquitin Activating Enzyme (LdE1); type: functional; settings: 30 µM
# T1 sequence (whole entry): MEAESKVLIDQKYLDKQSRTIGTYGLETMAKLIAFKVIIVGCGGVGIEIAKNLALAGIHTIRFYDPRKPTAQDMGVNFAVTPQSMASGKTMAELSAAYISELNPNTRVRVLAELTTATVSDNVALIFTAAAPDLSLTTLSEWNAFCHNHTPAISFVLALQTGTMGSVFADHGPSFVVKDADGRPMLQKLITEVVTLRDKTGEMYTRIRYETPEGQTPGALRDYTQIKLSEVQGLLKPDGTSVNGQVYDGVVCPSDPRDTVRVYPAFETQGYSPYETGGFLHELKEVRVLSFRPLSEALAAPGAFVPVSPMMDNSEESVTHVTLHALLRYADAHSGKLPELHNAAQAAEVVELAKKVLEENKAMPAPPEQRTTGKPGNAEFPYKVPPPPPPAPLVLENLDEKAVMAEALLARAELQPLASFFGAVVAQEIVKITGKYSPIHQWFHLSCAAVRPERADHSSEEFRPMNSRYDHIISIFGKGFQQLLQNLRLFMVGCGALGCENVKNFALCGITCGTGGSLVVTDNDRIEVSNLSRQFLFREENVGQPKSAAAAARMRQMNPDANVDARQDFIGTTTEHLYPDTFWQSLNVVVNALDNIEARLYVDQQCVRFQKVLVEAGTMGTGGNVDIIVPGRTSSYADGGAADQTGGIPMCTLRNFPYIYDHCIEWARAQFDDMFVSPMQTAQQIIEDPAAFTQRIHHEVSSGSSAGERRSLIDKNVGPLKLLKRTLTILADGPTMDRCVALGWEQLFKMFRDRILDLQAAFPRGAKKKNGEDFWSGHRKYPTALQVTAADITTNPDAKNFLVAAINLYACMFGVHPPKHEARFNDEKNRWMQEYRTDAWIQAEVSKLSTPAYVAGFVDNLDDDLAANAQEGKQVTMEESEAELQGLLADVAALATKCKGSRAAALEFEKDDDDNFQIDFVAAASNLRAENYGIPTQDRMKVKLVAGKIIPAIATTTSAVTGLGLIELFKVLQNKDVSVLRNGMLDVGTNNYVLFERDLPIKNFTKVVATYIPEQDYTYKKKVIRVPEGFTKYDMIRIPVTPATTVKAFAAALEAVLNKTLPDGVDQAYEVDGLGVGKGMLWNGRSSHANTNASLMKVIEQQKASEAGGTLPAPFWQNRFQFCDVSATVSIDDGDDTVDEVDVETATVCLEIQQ
# [3] = target: AMP-activated protein kinase, AMPK (Homo sapiens) (UniProt P54646+O43741+P54619+Q9UGJ0+Q9Y478+Q13131+Q9UGI9); assay: AMP-dependent Kinase enzyme assay. An in vitro enzyme assay that detects ADP turnover that is directly proportional to AMPK activity. This uses naive AMPK that is activated during the assay with MK-8722; type: functional; settings: 30 µM
# [4] = target: Sialic acid-binding Ig-like lectin 9 (Homo sapiens) (UniProt Q9Y336); assay: Hs-Siglec9 ALPHAscreen SOP 20170721; settings: 10 µM
# Trypanosoma cruzi = assay: Trypanosoma cruzi phosphomannomutase and mannose-1-phosphate guanylyltransferase assay; type: functional; settings: 10 µM
# [5] = target: T2, Arginase-2, mitochondrial (Homo sapiens) (UniProt P78540); assay: in vitro enzyme assay to detect the production of urea directly proportional to the activity of Arginase II; type: functional; settings: 33.3 µM; also: in the data most compounds retested in dose-response had high values
# T2 sequence (whole entry): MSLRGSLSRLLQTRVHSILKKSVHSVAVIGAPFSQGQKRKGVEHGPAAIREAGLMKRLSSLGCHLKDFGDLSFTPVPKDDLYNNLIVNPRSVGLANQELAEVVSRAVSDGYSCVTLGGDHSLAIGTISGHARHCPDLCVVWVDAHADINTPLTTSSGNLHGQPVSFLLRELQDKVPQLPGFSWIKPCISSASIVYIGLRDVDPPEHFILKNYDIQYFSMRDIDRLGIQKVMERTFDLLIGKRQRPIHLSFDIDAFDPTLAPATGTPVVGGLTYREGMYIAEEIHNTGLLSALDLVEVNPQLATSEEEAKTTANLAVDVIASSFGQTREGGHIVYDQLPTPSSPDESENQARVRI
# [6] = target: T3, Proteasome subunit beta (Trypanosoma cruzi) (UniProt O96673); assay: Trypanosoma cruzi proteasome chymotrypsin-like activity (TcProtChymo) assay.; also: in the data most compounds retested in dose-response had high values; type: functional; settings: 9.37 µM
# T3 sequence (whole entry): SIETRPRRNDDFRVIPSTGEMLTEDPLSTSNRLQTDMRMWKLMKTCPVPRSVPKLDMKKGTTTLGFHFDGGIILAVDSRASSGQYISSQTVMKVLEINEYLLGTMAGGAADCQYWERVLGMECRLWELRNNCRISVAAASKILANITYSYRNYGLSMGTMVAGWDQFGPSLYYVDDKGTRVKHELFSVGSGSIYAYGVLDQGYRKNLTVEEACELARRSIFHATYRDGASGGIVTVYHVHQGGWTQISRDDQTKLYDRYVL
# Homo sapiens = organism: Homo sapiens; assay: To identify inhibition of the IFN signalling (Jak-Stat) pathway via expression of an eGFP reporter gene under the control of an IFN-stimulated response element (ISRE) containing MxA promoter.; type: functional; settings: 30 µM
# [7] = target: T4, Tyrosyl-tRNA synthetase, putative (Trypanosoma cruzi (strain CL Brener)) (UniProt Q4DSP6); assay: Trypanosoma cruzi tyrosyl tRNA synthetase (TcYRS) _High Tyrosine SOP; type: functional; settings: 30 µM; also: in the data most compounds retested in dose-response had high values
# T4 sequence (whole entry): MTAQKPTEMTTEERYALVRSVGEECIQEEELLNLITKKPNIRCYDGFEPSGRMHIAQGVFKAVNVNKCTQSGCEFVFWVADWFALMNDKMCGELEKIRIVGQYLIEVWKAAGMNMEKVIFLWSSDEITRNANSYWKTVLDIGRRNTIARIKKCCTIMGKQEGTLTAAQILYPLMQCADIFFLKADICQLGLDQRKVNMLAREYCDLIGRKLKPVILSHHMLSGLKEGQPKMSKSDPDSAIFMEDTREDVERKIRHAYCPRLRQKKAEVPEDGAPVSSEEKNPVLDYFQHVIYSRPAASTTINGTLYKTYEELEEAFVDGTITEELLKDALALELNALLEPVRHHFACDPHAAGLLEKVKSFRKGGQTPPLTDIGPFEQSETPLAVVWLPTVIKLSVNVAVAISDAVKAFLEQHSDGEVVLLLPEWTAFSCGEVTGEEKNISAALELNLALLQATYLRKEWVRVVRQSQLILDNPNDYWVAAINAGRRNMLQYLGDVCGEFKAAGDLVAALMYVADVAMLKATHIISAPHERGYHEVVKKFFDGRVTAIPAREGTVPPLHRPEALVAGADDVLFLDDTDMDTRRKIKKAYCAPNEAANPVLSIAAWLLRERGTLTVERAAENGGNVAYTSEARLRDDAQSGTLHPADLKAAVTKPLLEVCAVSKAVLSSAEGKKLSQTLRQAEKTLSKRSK
# [8] = target: T4, Tyrosyl-tRNA synthetase, putative (Trypanosoma cruzi (strain CL Brener)); assay: Trypanosoma cruzi tyrosyl tRNA synthetase (TcYRS) SOP; type: functional; settings: 30 µM
# [9] = target: Chromo domain-containing protein 1 (Saccharomyces cerevisiae (strain ATCC 204508 / S288c) (Baker's yeast)) (UniProt P32657); assay: ScCHD-1 Enzyme Inhibition Assay; type: functional; settings: 30 µM; also: in the data most compounds retested in dose-response had high values
# Sequence of Chromo domain-containing protein 1 (Saccharomyces cerevisiae (strain ATCC 204508 / S288c) (Baker's yeast)) (P32657 whole entry, the tested form may be a part): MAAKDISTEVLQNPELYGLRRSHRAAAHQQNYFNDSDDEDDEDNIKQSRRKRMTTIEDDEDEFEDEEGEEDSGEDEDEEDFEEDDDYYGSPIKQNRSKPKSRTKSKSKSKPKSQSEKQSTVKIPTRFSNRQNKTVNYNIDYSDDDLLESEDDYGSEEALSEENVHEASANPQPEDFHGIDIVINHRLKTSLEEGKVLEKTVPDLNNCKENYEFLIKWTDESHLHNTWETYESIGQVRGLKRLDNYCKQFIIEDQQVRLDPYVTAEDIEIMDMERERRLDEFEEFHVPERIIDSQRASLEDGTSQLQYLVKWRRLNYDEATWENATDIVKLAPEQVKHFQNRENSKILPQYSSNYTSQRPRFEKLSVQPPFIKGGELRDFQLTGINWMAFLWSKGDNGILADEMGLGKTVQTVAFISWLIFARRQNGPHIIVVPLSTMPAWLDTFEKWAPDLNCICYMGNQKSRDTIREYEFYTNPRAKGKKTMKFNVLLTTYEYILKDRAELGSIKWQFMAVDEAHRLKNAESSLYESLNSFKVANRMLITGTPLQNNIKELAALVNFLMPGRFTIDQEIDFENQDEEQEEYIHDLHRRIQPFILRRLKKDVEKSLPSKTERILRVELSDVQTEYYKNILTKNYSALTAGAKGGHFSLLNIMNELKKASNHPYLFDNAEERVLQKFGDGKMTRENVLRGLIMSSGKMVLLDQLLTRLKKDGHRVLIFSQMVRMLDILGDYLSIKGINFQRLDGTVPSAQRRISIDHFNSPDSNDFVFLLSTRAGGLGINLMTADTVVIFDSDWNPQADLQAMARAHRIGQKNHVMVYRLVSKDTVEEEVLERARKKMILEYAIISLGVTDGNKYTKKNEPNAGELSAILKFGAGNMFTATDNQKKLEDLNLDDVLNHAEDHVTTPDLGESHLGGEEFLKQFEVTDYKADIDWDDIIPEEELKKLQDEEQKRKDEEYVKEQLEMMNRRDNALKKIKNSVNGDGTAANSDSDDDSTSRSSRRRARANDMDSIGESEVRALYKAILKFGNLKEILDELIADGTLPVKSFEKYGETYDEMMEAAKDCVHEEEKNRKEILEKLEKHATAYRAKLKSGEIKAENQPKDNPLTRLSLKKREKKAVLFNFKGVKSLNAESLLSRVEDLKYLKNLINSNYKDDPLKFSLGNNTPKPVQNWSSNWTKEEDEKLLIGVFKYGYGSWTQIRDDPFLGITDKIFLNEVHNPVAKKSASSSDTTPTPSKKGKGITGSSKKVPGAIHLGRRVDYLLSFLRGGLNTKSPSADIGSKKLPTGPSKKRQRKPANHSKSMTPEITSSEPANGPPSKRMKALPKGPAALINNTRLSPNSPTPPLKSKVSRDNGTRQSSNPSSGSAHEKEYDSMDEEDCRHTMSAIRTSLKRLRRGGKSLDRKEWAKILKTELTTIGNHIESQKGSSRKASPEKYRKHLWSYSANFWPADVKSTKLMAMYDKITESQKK
# Sequence of Protein translocase subunit SecA (Escherichia coli (strain K12)) (P10408 whole entry): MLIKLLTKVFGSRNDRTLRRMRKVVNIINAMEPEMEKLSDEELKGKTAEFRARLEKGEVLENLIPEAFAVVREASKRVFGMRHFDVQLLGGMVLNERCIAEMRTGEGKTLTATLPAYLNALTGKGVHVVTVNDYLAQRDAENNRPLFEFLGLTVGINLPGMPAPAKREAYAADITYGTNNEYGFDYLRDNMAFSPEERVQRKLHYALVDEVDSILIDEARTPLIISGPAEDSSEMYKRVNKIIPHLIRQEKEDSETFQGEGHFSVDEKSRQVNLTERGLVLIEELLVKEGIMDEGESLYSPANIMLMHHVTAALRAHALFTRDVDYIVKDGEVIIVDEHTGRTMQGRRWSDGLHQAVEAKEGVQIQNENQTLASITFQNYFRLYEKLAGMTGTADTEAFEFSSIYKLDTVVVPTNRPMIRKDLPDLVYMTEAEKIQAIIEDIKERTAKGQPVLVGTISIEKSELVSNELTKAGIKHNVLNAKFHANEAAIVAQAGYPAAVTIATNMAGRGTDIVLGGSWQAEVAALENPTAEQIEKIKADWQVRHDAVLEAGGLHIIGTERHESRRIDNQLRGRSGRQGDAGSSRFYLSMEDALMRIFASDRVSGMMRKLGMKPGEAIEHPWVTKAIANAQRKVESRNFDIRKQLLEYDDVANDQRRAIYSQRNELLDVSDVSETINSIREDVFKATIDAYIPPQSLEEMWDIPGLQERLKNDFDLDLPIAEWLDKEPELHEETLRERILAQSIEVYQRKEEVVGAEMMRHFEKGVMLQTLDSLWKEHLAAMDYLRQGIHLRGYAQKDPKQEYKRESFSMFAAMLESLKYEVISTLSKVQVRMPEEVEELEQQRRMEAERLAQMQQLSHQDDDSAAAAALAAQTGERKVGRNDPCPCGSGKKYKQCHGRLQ
# Sequence of Sialic acid-binding Ig-like lectin 9 (Homo sapiens) (Q9Y336 whole entry): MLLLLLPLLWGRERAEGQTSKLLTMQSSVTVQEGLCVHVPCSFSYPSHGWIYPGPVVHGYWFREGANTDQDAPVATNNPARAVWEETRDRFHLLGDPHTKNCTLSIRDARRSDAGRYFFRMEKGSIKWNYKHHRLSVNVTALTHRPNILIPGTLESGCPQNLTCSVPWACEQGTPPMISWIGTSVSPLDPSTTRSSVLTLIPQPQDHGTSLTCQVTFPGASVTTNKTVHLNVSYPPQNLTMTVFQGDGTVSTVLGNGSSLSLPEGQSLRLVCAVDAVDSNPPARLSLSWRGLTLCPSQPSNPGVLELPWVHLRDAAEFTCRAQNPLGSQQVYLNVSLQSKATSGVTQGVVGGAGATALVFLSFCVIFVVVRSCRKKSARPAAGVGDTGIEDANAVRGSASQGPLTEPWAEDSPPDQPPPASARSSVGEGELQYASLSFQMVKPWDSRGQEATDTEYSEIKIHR
Compound,Percent Effect [1],Percent Effect [2],Percent Effect [3],Percent Effect [4],Percent Effect (Trypanosoma cruzi),Percent Effect [5],Percent Effect [6],Percent Effect (Homo sapiens),Percent Effect [7],Percent Effect [8],Percent Effect [9]
Cc1cc(C)n(-c2cc(N3CCN(C(=O)C(C)(C)C)CC3)nc(C)n2)n1,-2.73%,5.33%,-1.22%,6.39%,2.04%,14.1%,3.31%,26.8%,0.546%,3.7%,-5.38%
CCSc1cc(C(=O)NCc2ccccc2O)ccn1,-5.37%,0%,5.33%,-0.329%,7.05%,-0.909%,12.2%,44.3%,3.23%,5%,-5.04%
O=C(C1CCOCC1)N1C[C@@H]2[C@@H](C1)OCC(=O)N2Cc1ccncc1,-1.9%,-2.74%,-1.14%,7.63%,1.19%,-0.399%,4.2%,2.13%,2.08%,-6.17%,-1.66%
COc1ccc(-c2cnc(CN3CCn4c(C)nnc4C3)o2)cc1,-8.18%,5.26%,-2.37%,6.41%,10.9%,-3.06%,7.18%,11.6%,6.37%,19.5%,-14.7%
CCOCC(=O)N1CCC(Oc2ccc(Cl)cn2)CC1,-0.654%,7.79%,2.32%,8.91%,-0.888%,4.52%,25.9%,21.4%,8.47%,8.97%,-8.06%
Clc1ccccc1C1(c2ccnc(-c3ccncc3)n2)CCNCC1,-0.572%,7.79%,3.38%,10.4%,-2.26%,-8.28%,17%,16.3%,6.45%,13.6%,2.54%
CCCNC(=O)c1ccc(NC(=O)c2cccc(OCC)c2)cc1,1.49%,-5.41%,0.466%,-0.164%,-1.16%,0.952%,7.07%,3.02%,0.529%,2.44%,2.44%
NC(=O)c1ccc(N2CCCCC2)c(NC(=O)c2cc(Br)ccc2F)c1,-3.67%,7.79%,2.61%,8.24%,0.295%,-16.6%,14.8%,1.93%,4.3%,6.17%,24.8%
O=C(CN1CC(n2cccn2)C1)NCCCc1ccccc1,0.869%,-13.5%,10.2%,12.8%,6.41%,1.29%,-0.179%,-9.65%,1.98%,11%,1.45%
O=C(C1CCC1)N1CCCC1c1nnc2n1CCCCC2 (stereo unspecified),-0.546%,13.5%,-1.97%,-4.28%,2.34%,33.3%,9.89%,27.9%,11.9%,15.8%,2.32%
Cc1nc(-c2ccsc2)ccc1C(=O)NCCC1CCCO1 (stereo unspecified),-8.67%,0%,-8.2%,10%,9.77%,-1.92%,3.51%,-2.44%,4.41%,9.76%,-10.2%
CCc1cnc(N2CCC3(CC2)CN(c2cccnc2)C(=O)CO3)nc1,-5.43%,0%,2.98%,-2.45%,-3.03%,-4.78%,7.01%,26.6%,-4.32%,-7.69%,6.26%
CCc1nc(CN(C(C)=O)C2CCN(Cc3cnc(C)cn3)C2)no1 (stereo unspecified),-1.41%,22.8%,-8.69%,-10.4%,-3.31%,4.18%,5.16%,27.4%,4.43%,13.9%,-6.99%
Cc1cn2c(n1)CCC(NC(=O)c1nc(C)ncc1Cl)C2 (stereo unspecified),-5.44%,7.79%,5.82%,3.39%,4.41%,1.05%,8.49%,-7.16%,4.76%,18.8%,-23.3%
Cc1ccc(-c2cc(N)c(=O)n(CC(=O)NCC3CCCCC3)n2)s1,-3.51%,9.46%,11.8%,-4.16%,-6.13%,-2.09%,12.3%,9.89%,-6.45%,3.9%,-4.23%
Cc1nnc(C(C)NCC2(c3c(F)cccc3F)CCCC2)o1 (stereo unspecified),-2.54%,-2.7%,-3.85%,0.273%,-0.965%,1.91%,7.93%,14.7%,0.529%,9.76%,-3.86%
